Experimental findings from ChEMBL document CHEMBL3988442, “University of Dundee, Small-Polar-MMV Screening Library” (2021) are described below.

Each structure is given as a SMILES string. For some of these results: Entries with a potency or affinity are not part of this list.

Common to all, as to parameters: scale not given: direction of the effect not stated beside the values
Test [1] addresses Protein translocase subunit SecA (Escherichia coli (strain K12)) (UniProt P10408). Kind of test: Assay to Identify E. coli SecA ATPase Inhibitors. It counts as functional. The conditions noted are these: 30 µM.
In test [2] the target is T1, Ubiquitin-activating enzyme e1, putative (Leishmania donovani (strain BPK282A1)) (UniProt E9BSI1).
T1 sequence (whole entry): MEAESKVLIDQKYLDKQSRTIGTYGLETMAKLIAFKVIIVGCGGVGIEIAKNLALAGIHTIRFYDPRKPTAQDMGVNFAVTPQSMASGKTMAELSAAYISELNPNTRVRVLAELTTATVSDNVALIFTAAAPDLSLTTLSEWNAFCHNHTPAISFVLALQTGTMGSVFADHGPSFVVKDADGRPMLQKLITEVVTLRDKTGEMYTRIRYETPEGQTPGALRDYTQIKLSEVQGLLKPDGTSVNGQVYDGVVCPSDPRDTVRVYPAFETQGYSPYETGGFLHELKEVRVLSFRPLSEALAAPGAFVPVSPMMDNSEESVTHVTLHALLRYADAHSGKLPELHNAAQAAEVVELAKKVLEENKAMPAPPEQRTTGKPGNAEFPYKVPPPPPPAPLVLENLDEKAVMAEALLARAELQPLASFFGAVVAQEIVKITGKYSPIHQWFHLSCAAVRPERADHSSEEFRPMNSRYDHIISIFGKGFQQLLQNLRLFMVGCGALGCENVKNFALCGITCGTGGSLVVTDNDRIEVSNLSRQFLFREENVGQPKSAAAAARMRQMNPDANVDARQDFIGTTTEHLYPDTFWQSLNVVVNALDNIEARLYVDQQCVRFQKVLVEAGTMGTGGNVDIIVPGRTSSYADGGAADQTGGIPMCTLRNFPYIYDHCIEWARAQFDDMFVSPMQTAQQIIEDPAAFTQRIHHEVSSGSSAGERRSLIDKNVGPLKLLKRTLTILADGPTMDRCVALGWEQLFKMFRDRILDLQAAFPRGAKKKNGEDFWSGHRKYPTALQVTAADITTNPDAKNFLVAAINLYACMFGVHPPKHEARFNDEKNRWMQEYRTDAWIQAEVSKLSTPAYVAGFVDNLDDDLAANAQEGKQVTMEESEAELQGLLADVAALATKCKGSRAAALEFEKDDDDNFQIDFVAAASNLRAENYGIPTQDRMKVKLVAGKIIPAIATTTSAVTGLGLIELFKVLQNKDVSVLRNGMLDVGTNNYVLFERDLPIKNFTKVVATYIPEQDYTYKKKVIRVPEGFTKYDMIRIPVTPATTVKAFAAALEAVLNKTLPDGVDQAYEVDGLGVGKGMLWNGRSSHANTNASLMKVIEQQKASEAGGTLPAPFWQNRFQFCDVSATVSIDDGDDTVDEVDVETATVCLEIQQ
Nature of the test: Leishmania donovani Ubiquitin Activating Enzyme (LdE1). It counts as functional. Conditions: 30 µM.

For test [3], the target named is AMP-activated protein kinase, AMPK (Homo sapiens) (UniProt P54646+O43741+P54619+Q9UGJ0+Q9Y478+Q13131+Q9UGI9). Nature of the test: AMP-dependent Kinase enzyme assay. An in vitro enzyme assay that detects ADP turnover that is directly proportional to AMPK activity. This uses naive AMPK that is activated during the assay with MK-8722. Conditions: 30 µM. It counts as functional.

For test [4], the target named is Sialic acid-binding Ig-like lectin 9 (Homo sapiens) (UniProt Q9Y336). Kind of test: Hs-Siglec9 ALPHAscreen SOP 20170721. Conditions: 10 µM.
Sialic acid-binding Ig-like lectin 9 (Homo sapiens), sequence (Q9Y336 whole entry): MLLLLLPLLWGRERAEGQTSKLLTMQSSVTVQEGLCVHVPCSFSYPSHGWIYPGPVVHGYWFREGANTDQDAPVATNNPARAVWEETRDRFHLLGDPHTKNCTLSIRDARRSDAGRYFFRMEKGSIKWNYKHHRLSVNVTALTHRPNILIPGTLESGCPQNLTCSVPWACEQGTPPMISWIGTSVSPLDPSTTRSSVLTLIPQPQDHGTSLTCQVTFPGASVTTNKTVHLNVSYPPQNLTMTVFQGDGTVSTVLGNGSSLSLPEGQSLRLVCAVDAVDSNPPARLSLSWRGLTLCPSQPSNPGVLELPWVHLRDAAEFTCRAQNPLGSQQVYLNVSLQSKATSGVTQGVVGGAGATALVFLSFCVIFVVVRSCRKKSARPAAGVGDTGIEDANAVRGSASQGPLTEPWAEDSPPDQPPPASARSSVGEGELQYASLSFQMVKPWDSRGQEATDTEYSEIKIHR
The test system of test [5] is Trypanosoma cruzi. Kind of test: Trypanosoma cruzi phosphomannomutase and mannose-1-phosphate guanylyltransferase assay. Conditions: 10 µM. The class given is functional.
Test [6] deals with T2, Arginase-2, mitochondrial (Homo sapiens) (UniProt P78540).
T2 sequence (whole entry): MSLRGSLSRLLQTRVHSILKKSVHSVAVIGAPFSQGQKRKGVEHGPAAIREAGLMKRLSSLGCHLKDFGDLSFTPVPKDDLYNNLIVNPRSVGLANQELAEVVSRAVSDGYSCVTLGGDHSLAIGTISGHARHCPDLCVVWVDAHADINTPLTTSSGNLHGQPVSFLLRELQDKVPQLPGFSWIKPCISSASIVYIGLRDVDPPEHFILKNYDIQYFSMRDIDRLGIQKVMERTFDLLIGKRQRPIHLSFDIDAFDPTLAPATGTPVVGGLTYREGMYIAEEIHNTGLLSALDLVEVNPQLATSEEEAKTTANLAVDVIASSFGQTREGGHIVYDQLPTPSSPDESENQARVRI
Kind of test: in vitro enzyme assay to detect the production of urea directly proportional to the activity of Arginase II. Note: in the data most compounds retested in dose-response had high values. It counts as functional. Conditions: 33.3 µM.

Test [7] concerns the target T3, Proteasome subunit beta (Trypanosoma cruzi) (UniProt O96673).
T3 sequence (whole entry): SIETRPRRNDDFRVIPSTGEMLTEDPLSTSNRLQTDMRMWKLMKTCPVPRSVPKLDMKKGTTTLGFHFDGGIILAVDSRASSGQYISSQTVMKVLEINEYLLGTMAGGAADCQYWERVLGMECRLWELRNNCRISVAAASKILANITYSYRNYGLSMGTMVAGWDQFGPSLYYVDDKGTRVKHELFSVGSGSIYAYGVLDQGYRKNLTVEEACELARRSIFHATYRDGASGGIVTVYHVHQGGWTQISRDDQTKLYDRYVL
Nature of the test: Trypanosoma cruzi proteasome chymotrypsin-like activity (TcProtChymo) assay. Note: in the data most compounds retested in dose-response had high values. The class given is functional. The conditions noted are these: 9.37 µM.

The species named for test [8] is Homo sapiens. Nature of the test: To identify inhibition of the IFN signalling (Jak-Stat) pathway via expression of an eGFP reporter gene under the control of an IFN-stimulated response element (ISRE) containing MxA promoter. Conditions: 30 µM. The class given is functional. For orientation: Reporter assays use an easily measured gene product as a stand-in for the process of interest.

The target of test [9] is T4, Tyrosyl-tRNA synthetase, putative (Trypanosoma cruzi (strain CL Brener)) (UniProt Q4DSP6).
T4 sequence (whole entry): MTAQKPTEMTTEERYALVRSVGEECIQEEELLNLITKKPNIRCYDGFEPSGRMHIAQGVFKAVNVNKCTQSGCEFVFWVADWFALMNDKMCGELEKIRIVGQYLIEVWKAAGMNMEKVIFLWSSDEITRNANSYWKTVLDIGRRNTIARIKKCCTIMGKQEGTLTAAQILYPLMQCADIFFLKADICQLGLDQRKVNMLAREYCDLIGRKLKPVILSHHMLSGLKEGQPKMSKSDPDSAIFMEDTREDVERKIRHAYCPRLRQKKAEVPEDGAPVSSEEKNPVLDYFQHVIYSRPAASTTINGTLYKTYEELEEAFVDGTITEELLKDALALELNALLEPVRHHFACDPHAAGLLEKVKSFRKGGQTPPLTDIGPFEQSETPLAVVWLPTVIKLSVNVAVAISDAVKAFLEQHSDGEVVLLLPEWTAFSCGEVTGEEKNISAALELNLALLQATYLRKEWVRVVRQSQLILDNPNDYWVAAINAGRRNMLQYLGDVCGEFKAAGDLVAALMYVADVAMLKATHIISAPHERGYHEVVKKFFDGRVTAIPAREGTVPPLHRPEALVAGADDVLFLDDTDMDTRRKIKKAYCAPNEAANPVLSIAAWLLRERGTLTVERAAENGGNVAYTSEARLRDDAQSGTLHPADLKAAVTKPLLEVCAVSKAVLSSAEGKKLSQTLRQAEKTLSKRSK
Nature of the test: Trypanosoma cruzi tyrosyl tRNA synthetase (TcYRS) _High Tyrosine SOP. Note: in the data most compounds retested in dose-response had high values. Conditions: 30 µM. It counts as functional.

For test [10], the target named is T4, Tyrosyl-tRNA synthetase, putative (Trypanosoma cruzi (strain CL Brener)). Kind of test: Trypanosoma cruzi tyrosyl tRNA synthetase (TcYRS) SOP. It counts as functional. Conditions: 30 µM.
Test [11] concerns the target Chromo domain-containing protein 1 (Saccharomyces cerevisiae (strain ATCC 204508 / S288c) (Baker's yeast)) (UniProt P32657). Nature of the test: ScCHD-1 Enzyme Inhibition Assay. Note: in the data most compounds retested in dose-response had high values. It counts as functional. Conditions: 30 µM.

Protein translocase subunit SecA (Escherichia coli (strain K12)), sequence (P10408 whole entry): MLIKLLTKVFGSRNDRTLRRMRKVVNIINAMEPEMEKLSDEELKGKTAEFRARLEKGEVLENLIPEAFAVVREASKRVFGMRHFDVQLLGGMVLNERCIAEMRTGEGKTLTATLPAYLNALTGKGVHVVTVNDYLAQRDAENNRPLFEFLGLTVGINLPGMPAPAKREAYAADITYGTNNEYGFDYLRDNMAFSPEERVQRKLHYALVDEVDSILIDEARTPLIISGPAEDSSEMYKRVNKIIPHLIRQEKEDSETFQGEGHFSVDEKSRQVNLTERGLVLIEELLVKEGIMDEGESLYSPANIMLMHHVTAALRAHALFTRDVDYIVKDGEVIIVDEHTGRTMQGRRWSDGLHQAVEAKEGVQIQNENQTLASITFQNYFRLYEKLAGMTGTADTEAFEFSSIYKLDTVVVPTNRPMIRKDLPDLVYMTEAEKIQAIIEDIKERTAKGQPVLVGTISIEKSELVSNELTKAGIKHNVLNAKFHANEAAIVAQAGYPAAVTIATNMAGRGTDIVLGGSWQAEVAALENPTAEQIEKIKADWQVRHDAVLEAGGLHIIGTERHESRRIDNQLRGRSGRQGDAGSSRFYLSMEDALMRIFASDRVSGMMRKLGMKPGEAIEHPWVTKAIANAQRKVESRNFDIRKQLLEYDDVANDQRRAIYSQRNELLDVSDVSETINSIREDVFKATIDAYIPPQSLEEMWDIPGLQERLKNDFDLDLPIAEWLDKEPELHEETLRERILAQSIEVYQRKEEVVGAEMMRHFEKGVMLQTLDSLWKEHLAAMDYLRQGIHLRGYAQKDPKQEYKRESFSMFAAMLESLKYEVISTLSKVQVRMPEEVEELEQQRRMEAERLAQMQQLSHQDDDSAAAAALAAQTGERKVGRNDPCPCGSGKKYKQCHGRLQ
Chromo domain-containing protein 1 (Saccharomyces cerevisiae (strain ATCC 204508 / S288c) (Baker's yeast)), sequence (P32657 whole entry, the tested form may be a part): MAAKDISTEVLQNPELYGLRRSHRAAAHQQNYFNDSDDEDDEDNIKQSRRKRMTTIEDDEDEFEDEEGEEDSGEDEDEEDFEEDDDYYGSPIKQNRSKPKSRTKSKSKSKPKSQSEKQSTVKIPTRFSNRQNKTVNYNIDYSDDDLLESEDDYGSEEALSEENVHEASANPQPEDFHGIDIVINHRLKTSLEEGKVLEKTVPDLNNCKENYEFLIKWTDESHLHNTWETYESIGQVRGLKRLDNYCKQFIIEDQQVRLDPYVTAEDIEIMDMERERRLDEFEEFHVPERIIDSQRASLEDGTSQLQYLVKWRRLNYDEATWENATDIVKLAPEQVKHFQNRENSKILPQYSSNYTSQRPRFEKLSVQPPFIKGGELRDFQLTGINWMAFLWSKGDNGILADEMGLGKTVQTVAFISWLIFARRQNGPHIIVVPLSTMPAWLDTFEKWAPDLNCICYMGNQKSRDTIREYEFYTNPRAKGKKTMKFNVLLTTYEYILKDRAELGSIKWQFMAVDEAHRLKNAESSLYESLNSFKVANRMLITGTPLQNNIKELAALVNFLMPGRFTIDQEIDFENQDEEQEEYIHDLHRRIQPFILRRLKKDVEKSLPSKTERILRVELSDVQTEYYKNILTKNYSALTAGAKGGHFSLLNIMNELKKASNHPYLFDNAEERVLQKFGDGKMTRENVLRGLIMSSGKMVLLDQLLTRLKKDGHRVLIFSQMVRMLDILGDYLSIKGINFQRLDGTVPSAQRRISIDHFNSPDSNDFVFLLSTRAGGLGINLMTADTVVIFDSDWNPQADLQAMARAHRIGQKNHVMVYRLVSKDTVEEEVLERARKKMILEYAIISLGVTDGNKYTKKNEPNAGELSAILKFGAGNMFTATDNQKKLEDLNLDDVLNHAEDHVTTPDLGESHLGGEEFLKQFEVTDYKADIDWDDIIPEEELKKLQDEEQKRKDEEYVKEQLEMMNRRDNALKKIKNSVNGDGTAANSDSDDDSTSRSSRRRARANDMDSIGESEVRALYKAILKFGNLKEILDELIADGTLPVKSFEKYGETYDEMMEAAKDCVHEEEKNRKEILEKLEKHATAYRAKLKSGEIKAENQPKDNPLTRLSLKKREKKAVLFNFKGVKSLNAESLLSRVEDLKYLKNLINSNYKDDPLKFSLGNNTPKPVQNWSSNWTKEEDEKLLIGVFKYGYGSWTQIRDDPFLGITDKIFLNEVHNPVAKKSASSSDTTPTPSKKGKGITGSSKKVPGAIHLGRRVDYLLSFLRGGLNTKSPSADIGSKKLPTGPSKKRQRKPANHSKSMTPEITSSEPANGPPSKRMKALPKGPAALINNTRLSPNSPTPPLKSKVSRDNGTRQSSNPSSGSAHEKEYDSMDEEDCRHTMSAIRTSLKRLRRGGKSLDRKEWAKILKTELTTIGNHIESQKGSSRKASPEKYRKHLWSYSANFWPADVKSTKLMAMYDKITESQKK

For the compound `CC(C)(C)c1nc(CN(Cc2cccs2)C2CCS(=O)(=O)C2)no1` (stereo not drawn), the Percent Effect was -1.36% in [1]; 21.1% in test [2]; -5.34% in [3]; -2% in test [4]; 4.76% in test [5]; 1.44% in test [6]. In addition, the Percent Effect is 5.67% in test [7]; 26.2% in test [8]; 6.4% in [9]; 25.9% in test [10]; -8.43% in [11].

For the compound `C[C@H]1C[C@H]2CN(C(=O)c3ccncn3)CC[C@H]2O1`, the Percent Effect in [1] is -6.88%; in test [2], 2.7%; in [3] it was -0.849%; in test [4], -1.39%; in test [5] it was 2.54%; in test [6], 2.08%. The Percent Effect in [7] was 12.1%; in test [8], -0.328%; in test [9], 6.93%; in test [10] it was 1.22%; in test [11], -3.3%.

In the case of `c1csc(N2CCCN(Cc3nc(C4CC4)no3)CC2)n1`, the Percent Effect in test [1] was -5.91%; in [2] it was 10.4%; in test [3], -4.1%; in test [4] it was 9.22%; in test [5], -0.749%; in [6], -2.49%. Also, the Percent Effect in test [7] is -1.18%; in test [8], 19%; in test [9], 5.83%; in test [10] it was 14.6%; in test [11], 5.76%.

For `Cc1nnc(CCNC2CCN(c3ncnc4c(C)csc34)CC2)s1`, the Percent Effect in [1] was -3.21%; in test [2], 7.79%; in [3] it was 3.06%; in [4], 11%; in test [5], 7.77%; in [6], -2.76%. The Percent Effect in test [7] is 12.8%; in test [8] it was 40.2%; in test [9] it was 8.6%; in test [10] it was 16.1%; in [11], -8.66%.

Regarding `Cc1noc(C2CCCN(C(=O)c3ccc(Br)cc3F)C2)n1` (stereo not drawn), the Percent Effect was -5.32% in test [1]; 10.4% in [2]; 2.06% in [3]; 2.58% in test [4]; 6.95% in test [5]; 2.74% in [6]. Moreover, the Percent Effect in [7] is 6.87%; in test [8], -5.04%; in [9], 1.91%; in test [10], 18.8%; in test [11], -19.5%.

As to `Cc1cc(N2CCN(Cc3ccccc3)CC(O)C2)cc(C)n1` (stereo not drawn), the Percent Effect in [1] is -7.08%; in [2], -2.7%; in test [3], 1.17%; in [4], 11.4%; in [5], -1.74%; in [6] it was -3.81%. For the same compound, the Percent Effect in test [7] is 2.07%; in test [8], 20.1%; in test [9] it was -0.529%; in [10], 4.88%; in test [11] it was -1.99%.

Regarding `O=C(NCC(O)c1cccs1)c1cccc(Cl)c1` (stereo not drawn), the Percent Effect in [1] was -0.149%; in [2], 13.7%; in test [3], 3.83%; in test [4] it was 0.22%; in test [5], 3.72%; in [6] it was 7.27%. Moreover, the Percent Effect in test [7] was 25.6%; in test [8] it was 13.3%; in test [9], 6.45%; in [10] it was 17.5%; in [11], -6.71%.

As to `O=C(Nc1cccc(CN2CCOC2=O)c1)N1CCOCC1`, the Percent Effect in test [1] is -1.28%; in test [2], 1.39%; in [3], -4.85%; in test [4], -10.5%; in test [5], -4.76%; in test [6] it was 3.09%. Moreover, the Percent Effect in test [7] was 12.6%; in [8], 2.75%; in test [9], 2.1%; in test [10], 7.69%; in test [11], -2.72%.
